Experimental findings from PubChem BioAssay (NCI) are described below.

Test systems include SR leukemia; RPMI-8226 leukemia; OVCAR-8 ovarian; OVCAR-5 ovarian; OVCAR-4 ovarian; SK-OV-3 ovarian; IGROV1 ovarian; OVCAR-3 ovarian; HS 578T breast; NCI/ADR-RES ovarian; T-47D breast; BT-549 breast; MDA-MB-435 melanoma; SW-620 colon; MCF7 breast; HCT-116 colon; HCC-2998 colon; KM12 colon.
Holding throughout (test): NCI-60 one-dose screen, 48 h (100 = growth as untreated, 0 = no growth, -100 = all killed)
Common to all, as to details: 10 µM unless noted

The panel holds about 83,000 compounds, 20% with a hit somewhere; the sample as a whole holds those more often.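 Percent growth is the endpoint: 0 to 100 indicates growth inhibition (40 means 60% inhibition), 0 means no net growth, and negative values indicate cell death.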 Unmarked numbers belong to inactive results. Active and inactive are the calls of the source. Rule for the calls: active = growth percent below 10; inactive = the rest.

Turning to `CCOC(=O)N1CC1`, the growth was -20.9% (active) in the test on SR leukemia; 91.2% in the test with RPMI-8226 leukemia; 101% in the test on OVCAR-8 ovarian; 97.1% in the test with OVCAR-5 ovarian; 93.1% in the test with OVCAR-4 ovarian; 111% in the test on SK-OV-3 ovarian. In addition, the growth with IGROV1 ovarian was 93.5%; in the test with OVCAR-3 ovarian it was 111%; in the test with HS 578T breast, 112%; with NCI/ADR-RES ovarian it was 98%; in the test on T-47D breast, 114%; in the test with BT-549 breast, 109%. For the same compound, the growth in the test with MDA-MB-435 melanoma was 97.1%; in the test on SW-620 colon it was 103%; with MCF7 breast, 102%; in the test with HCT-116 colon it was 98.4%; with HCC-2998 colon it was 150%; with KM12 colon, 107%.

Take `COc1ccc(/C=C\c2cc(OC)c(OC)c(OC)c2)cc1NS(=O)(=O)c1ccc(Cl)cc1`: the growth is 51.4% in the test with SR leukemia; 64.3% in the test with RPMI-8226 leukemia; 78.5% with OVCAR-8 ovarian; 83.4% in the test on OVCAR-5 ovarian; 55% in the test with OVCAR-4 ovarian; 81.9% in the test with SK-OV-3 ovarian. Also, the growth with IGROV1 ovarian is 61.9%; with OVCAR-3 ovarian it was 76.6%; with HS 578T breast, 67.8%; in the test with NCI/ADR-RES ovarian, 35.2%; in the test on T-47D breast it was 59.9%; with BT-549 breast, 83.5%. For the same compound, the growth was 3.63% (active) in the test with MDA-MB-435 melanoma; 73.6% in the test on SW-620 colon; 61.8% in the test on HCT-116 colon; 74.8% in the test with HCC-2998 colon; 50.4% in the test with KM12 colon.

As for `CN1CC(CNC(=O)OCc2ccccc2)CC2c3cccc4c3c(cn4C)CC21` (stereo unspecified), the growth with OVCAR-8 ovarian is 62.4%; with OVCAR-5 ovarian, 64.6%; in the test on SK-OV-3 ovarian, 69%; with IGROV1 ovarian it was 52.6%; in the test with OVCAR-3 ovarian, 61.9%; in the test with HS 578T breast, 49.4%. For the same compound, the growth was 44.2% with NCI/ADR-RES ovarian; 31.6% in the test on T-47D breast; 50% in the test on BT-549 breast; 3% (active) with MDA-MB-435 melanoma; 35.9% in the test on SW-620 colon; -55.3% (active) in the test on MCF7 breast. Also, the growth in the test on HCT-116 colon is 31.7%; in the test on HCC-2998 colon it was -66.9% (active); in the test with KM12 colon it was 38.1%.

As to `Cc1c(NS(=O)(=O)c2ccccc2)ccc([N+](=O)[O-])c1Cl`, the growth in the test with RPMI-8226 leukemia is 42.4%; in the test on OVCAR-8 ovarian, 74.6%; in the test with OVCAR-5 ovarian, 89.1%; with OVCAR-4 ovarian, 47.3%; in the test with SK-OV-3 ovarian, 71.3%; in the test with IGROV1 ovarian, 72.5%. Besides, the growth is 42.2% in the test with OVCAR-3 ovarian; 64.4% in the test with HS 578T breast; 86.3% in the test with NCI/ADR-RES ovarian; 77.7% with BT-549 breast; 39.8% with MDA-MB-435 melanoma; 91.6% with SW-620 colon. In addition, the growth was 92.8% in the test with MCF7 breast, 73.3% with HCT-116 colon and 70.1% in the test on KM12 colon.

For the compound `O=[N+]([O-])c1c(Br)sc(Br)c1[N+](=O)[O-]`, the growth was -5.81% (active) in the test with SR leukemia; 16.7% in the test on RPMI-8226 leukemia; 5.21% (active) in the test on OVCAR-8 ovarian; 76.3% in the test with OVCAR-5 ovarian; 30.9% in the test with OVCAR-4 ovarian; 98.7% in the test on SK-OV-3 ovarian. Further, the growth in the test with IGROV1 ovarian was 3.28% (active); with OVCAR-3 ovarian it was -62.4% (active); in the test on NCI/ADR-RES ovarian, -23.6% (active); in the test on T-47D breast, -6.93% (active); with MDA-MB-435 melanoma, 17.5%; in the test with SW-620 colon, -77% (active). The values for the growth in the test on HCT-116 colon, in the test with HCC-2998 colon and with KM12 colon were -85.2% (active), 68% and 64.1%, respectively.

Turning to `Cn1cc(C2=C(c3cn(C4CCN(Cc5ccccn5)CC4)c4ccccc34)C(=O)NC2=O)c2ccccc21`, the growth in the test on RPMI-8226 leukemia was 107%; in the test with OVCAR-8 ovarian it was 78.8%; in the test with OVCAR-5 ovarian, 31.2%; in the test with OVCAR-4 ovarian, 76.8%; with SK-OV-3 ovarian, 83.5%; with IGROV1 ovarian, 33.9%. The growth in the test with OVCAR-3 ovarian is 90.3%; in the test with NCI/ADR-RES ovarian, 84.4%; in the test with T-47D breast it was 54.5%; with BT-549 breast, 78.3%; in the test on MDA-MB-435 melanoma it was 47.6%; with SW-620 colon, 47.8%. The growth in the test on MCF7 breast was 76.1%; with HCT-116 colon, 38.2%; with HCC-2998 colon it was 31.4%; with KM12 colon it was 57.2%.

On to `N#CC1(C#N)C(c2ccc(N(CCCl)CCCl)cc2)OC23CCCCC2C1(C#N)C(=N)O3` (stereo unspecified), for which the growth was 96.2% with RPMI-8226 leukemia; 80.6% with OVCAR-8 ovarian; 105% with OVCAR-5 ovarian; 91.9% in the test with OVCAR-4 ovarian; 96.8% with SK-OV-3 ovarian; 77% in the test with IGROV1 ovarian. Besides, the growth was 98.5% in the test on OVCAR-3 ovarian; 101% in the test on HS 578T breast; 71% with NCI/ADR-RES ovarian; 65.6% with T-47D breast; 84.6% in the test on BT-549 breast; 88.6% with SW-620 colon. For the same compound, the growth is 49.3% with MCF7 breast, 89.2% in the test on HCT-116 colon, 95.2% in the test on HCC-2998 colon and 100% in the test on KM12 colon.

In the case of `ClCCN(CCCl)c1ccc(/C=N\N=C\c2ccc(N(CCCl)CCCl)cc2)cc1`, the growth with RPMI-8226 leukemia was 39.8%; with OVCAR-8 ovarian, 33.8%; with OVCAR-5 ovarian, 107%; with OVCAR-4 ovarian, 53%; in the test with SK-OV-3 ovarian, 19.6%; in the test with IGROV1 ovarian it was 71.5%. Besides, the growth in the test with OVCAR-3 ovarian is 55.7%; with HS 578T breast, 78.2%; in the test with NCI/ADR-RES ovarian, 55.1%; with BT-549 breast it was 50.5%; in the test with MDA-MB-435 melanoma, 27.4%; in the test with SW-620 colon it was 36.8%. The growth in the test on MCF7 breast is 35.1%; in the test with HCT-116 colon it was 36.7%; in the test on HCC-2998 colon, 45.7%; in the test with KM12 colon, 30.3%.

`CC1=C2[C@@H](CC1)[C@]1(C)O[C@@](C(C)C)(C[C@H]1O)[C@H]2OC(=O)C1CC1c1ccccc1` (stereo partly specified): the growth with SR leukemia is 92.4%; with RPMI-8226 leukemia, 58.2%; in the test with OVCAR-8 ovarian, 71.8%; in the test with OVCAR-5 ovarian, 97.5%; in the test on OVCAR-4 ovarian, 91.8%; in the test on SK-OV-3 ovarian, 90.6%. The growth in the test with IGROV1 ovarian was 96.2%; in the test with OVCAR-3 ovarian, 100%; in the test with HS 578T breast, 95.5%; with NCI/ADR-RES ovarian it was 77.4%; with T-47D breast, 53.4%; in the test with BT-549 breast it was 81.4%. The growth was 98.4% in the test on MDA-MB-435 melanoma; 101% with SW-620 colon; 92.2% in the test on MCF7 breast; 90.7% with HCT-116 colon; 115% in the test with HCC-2998 colon; 92% in the test on KM12 colon.

As to `CC(C)[C@]12O[C@H]1[C@@H]1O[C@]13[C@]1(O[C@H]1C[C@H]1c4c(C(=O)c5ccccc5)oc(OC(=O)c5ccccc5)c4CC[C@@]13C)[C@@H]2O`, the growth was 6.13% (active) in the test on OVCAR-8 ovarian; 15.2% in the test on OVCAR-5 ovarian; 21.3% in the test on OVCAR-4 ovarian; 27.3% with SK-OV-3 ovarian; -33% (active) in the test on IGROV1 ovarian; -57.5% (active) in the test on OVCAR-3 ovarian. Also, the growth in the test with HS 578T breast was -30.6% (active); in the test with NCI/ADR-RES ovarian, 8.83% (active); in the test with T-47D breast, 6.53% (active); in the test with BT-549 breast, -24.3% (active); in the test with SW-620 colon, -3.73% (active); in the test with MCF7 breast, 12.5%. Besides, the values for the growth with HCT-116 colon, with HCC-2998 colon and with KM12 colon were 5.12% (active), -15.3% (active) and -15.7% (active), respectively.
